# Assay outcomes as filed in PubChem.
# Anesthetic bind – qHTS Assay for Identification of Novel General Anesthetics | hit rate 0.074% among 350,000 | Potency, µM (doses to about 77.5 µM), for the others: at the highest dose activity change, negative = displacement, usual class: inhibitors | AID 485281, 2010 | apoferritin/1-aminoanthracene competitive binding, fluorescence | Ferritin light chain (Equus caballus), P02791; note: nearly all actives have a fitted effect of over 20% in size
# Target sequence (P02791 2-175 limits assumed): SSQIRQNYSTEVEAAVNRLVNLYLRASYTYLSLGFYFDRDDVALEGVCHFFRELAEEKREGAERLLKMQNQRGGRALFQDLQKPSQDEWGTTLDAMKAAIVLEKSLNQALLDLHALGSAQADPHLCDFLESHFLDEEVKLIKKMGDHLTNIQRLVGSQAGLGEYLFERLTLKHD
#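 Steps: apoferritin (10 uM) was premixed with half-saturated 1-AMA in PBS, compounds were pin-transferred, plates stood 10 min at room temperature, fluorescence was read at 380/535 nm, and curves were fitted with a Hill equation.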
# GLS inhibitor – qHTS for Inhibitors of Glutaminase (GLS); Glutaminase kidney isoform, mitochondrial (Homo sapiens), O94925; Potency, µM (titrated, usually from 45.5 µM), for inactives: at the top dose activity change, negative = inhibition, hits mostly inhibitors; AID 624170, 2012; GLS enzymatic activity, qHTS titration; hit rate 0.21% among 410,000
#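 Compounds were pin-transferred onto hKGA, after which L-glutamine (1 mM solution) and a detection mix of glutamate oxidase, HRP and Amplex Red were added. Initial and 30 min RT fluorescence reads were collected.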
# B2AR arrestin – qHTS assay of beta-arrestin-biased ligands of beta2-adrenergic receptor | Beta-2 adrenergic receptor (Homo sapiens), P07550 | beta-arrestin recruitment to beta2AR, cell-based reporter | Potency, µM (titrated, usually from 46.1 µM), without a hit: top-dose activation, hits mostly activators | hit rate 0.02% among 330,000;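 note: 0% = DMSO controls and full agonism = EC100 isoproterenol or metaproterenol; nearly all actives have a fitted effect of over 65% in size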
# BCR signal inh – qHTS Assay to Find Inhibitors of Chronic Active B-Cell Receptor Signaling; ABC-DLBCL IkBa-CBG/CBR reporter, luminescence ratio, 4 h; Potency, µM (top dose mostly 46.1 µM), for inactives: top-dose activity change, negative = inhibition, hits mostly inhibitors; hit rate 0.05% among 340,000; active = well fitted inhibition curve with a large enough effect in the signal ratio, with a control signal flat, not every such curve was filed as active; inconclusive = small, poorly fitted or top-dose-only effect, or effect the other way, or a change in a side signal; the % refers to the signal ratio;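 note: plate controls were basal doxycycline-induced cells for no effect and cells given 10 µM MG132 for full effect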
#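 TMD8 human ABC-DLBCL cells with doxycycline-inducible IκBα–green luciferase fusion and unfused red luciferase, in 0.5% FBS medium; compounds up to 46 uM, 4 h at 37C. Green/red luminescence ratio, filter-overlap corrected, fitted to concentration-response curves.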
# MBNL1-CUG inh – qHTS Assay for Inhibitors of MBNL1-poly(CUG) RNA binding; Muscleblind-like protein 1 (Homo sapiens), Q9NR56; Potency, µM (titrated, usually from 57.5 µM), inactives show top-dose activity change, negative = inhibition, usual class: inhibitors; AID 2675, 2010; hit rate 0.036% among 280,000; TR-FRET MBNL1-His/biotin-(CUG)12 binding, 665/545 ratio; active = well fitted inhibition curve with a large enough effect in the signal ratio, with a control signal flat, not every such curve was filed as active; inconclusive = small, poorly fitted or top-dose-only effect, or effect the other way, or a change in a side signal; inactive = no such curve, though single readings can be large or run the other way; the % refers to the signal ratio
#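 TR-FRET readout: Ex 340 nm, 665/545 nm emission ratio, normalized to buffer-only (basal) and MBNL1-(CUG)12 controls. Complex of MBNL1-His with Biotin-(CUG)12, compounds 92 nM–58 uM, incubated 60 min at room temperature.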
# Numbers without * were called inactive; ? = inconclusive; . = no result shown. This is a sample that favours compounds with a hit; in the whole collection about 0.35% have one here. Unless noted, calls come from the whole dose curve; as a rule, active = well fitted curve in the direction sought with a large enough effect; inconclusive = small, poorly fitted or top-dose-only effect, or another doubt; inactive = no such curve, though single readings can be large; an effect the other way counts as inactive or inconclusive. Unless noted, % is set by controls: 0 for no effect and ±100 for the full control effect; potency is the fitted concentration of half-maximal effect.
SMILES,Anesthetic bind,GLS inhibitor,B2AR arrestin,BCR signal inh,MBNL1-CUG inh
C[C@H]1O[C@H](O[C@H]2[C@H](O[C@@H]3CC[C@@]4(C)C(CC[C@]5(C)C4CC=C4[C@@H]6CC(C)(C)CC[C@]6(C(=O)O[C@@H]6O[C@H](CO)[C@@H](O)[C@H](O)[C@H]6O)CC[C@]45C)C3(C)C)O[C@H](C(=O)O)[C@@H](O)[C@@H]2O)[C@@H](O)[C@@H](O)[C@@H]1O (stereo partly specified),.,?,0%,10%,.
Cc1ccccc1NC(=O)c1sc2nc(-c3ccncc3)ccc2c1N,2%,-11%,.,.,.
O=C(N/N=C/c1c[nH]c2ccccc12)c1ccc(O)c(O)c1,3%,11µM*,-1%,?,?
COC1=C(C(=O)O)N2C(=O)[C@@H](NC(=O)C(N)C3C=CCC=C3)[C@H]2SC1 (stereo partly specified),.,0%,.,.,.
C/C(=N/NC(N)=S)c1ccc(Br)s1,-23%,20%,?,20µM*,?
Cc1c(C(=O)NCc2cccc(Cl)c2)sc2ncnc(N(C)C3CCCCC3)c12,-9%,-7%,.,33%,.
CC1(C)CC(=O)C(CC(=O)Nc2ccc(S(N)(=O)=O)cc2)=C(O)C1,8%,4%,5%,7%,-1%
COc1ccccc1CCNC(=O)c1ccc(NC(=O)N2CC(C)Sc3ccccc32)cc1 (stereo unspecified),-1%,0%,.,.,.
Cc1ccc2c(c1)C1C=CCC1C(C(=O)O)N2 (stereo unspecified),-14%,.,1%,2%,19%
COc1ccc2[nH]c3c(=O)n(Cc4ccc(C(=O)N5CCC(C(N)=O)CC5)cc4)c(=S)[nH]c3c2c1,1%,22µM*,0%,-26%,?
O=C(Cn1cnc2ccccc2c1=O)Nc1ccc2c(c1)OCCO2,-8%,-11%,0%,0%,-12%
CC(C)C[C@@H](NC(=O)[C@@H](COC(C)(C)C)NC(=O)[C@H](Cc1ccc(O)cc1)NC(=O)[C@@H](CO)NC(=O)[C@@H](Cc1c[nH]c2ccccc12)NC(=O)[C@@H](Cc1cnc[nH]1)NC(=O)[C@@H]1CCC(=O)N1)C(=O)N[C@H](CCCN=C(N)N)C(=O)N1CCC[C@H]1C(=O)NNC(N)=O,.,39%,.,.,.
Nc1ccc(-c2nc3ccc(N)cc3[nH]2)cc1,141%,27%,0%,?,26%
Cc1cccc(Cn2c(=O)n(-c3ccc(CC(=O)NCc4ccco4)cc3)c(=O)c3sccc32)c1,-8%,12%,-1%,5µM*,15%
O=C(N/N=C/c1cc([N+](=O)[O-])ccc1O)C12CC3CC(CC(C3)C1)C2,-9%,-4%,0%,3%,-1%
Cc1nc(Nc2ccccc2)c2nc(-c3ccccc3)n(CCN3CCOCC3)c2n1,3%,.,.,.,.
O=C(O)COc1ccccc1C(Nc1cccnc1)c1cc(Cl)c2cccnc2c1O (stereo unspecified),28µM*,36%,0%,10%,23%
COc1ccc(CC(=O)n2[nH]c(=O)c3ccccc3c2=O)cc1OC,7%,2%,0%,-26%,?
Cc1cnc(C(=O)OCc2nc3ccsc3c(=O)[nH]2)cn1,.,14µM*,0%,3%,.
Cn1c(N2CCC(C(N)=O)CC2)nc2c1c(=O)n(Cc1ccc(Cl)cc1)c(=O)n2C,0%,?,0%,?,-3%
CCc1n[nH]c(=S)n1/N=C/c1ccc(N(CC)CC)cc1,-9%,?,?,11µM*,?
COc1ccc(Cn2c(=O)c3c(nc(NCCO)n3C)n(C)c2=O)cc1,-8%,-5%,0%,-8%,3%
O=C(O)Cc1csc(Nc2cccc(Cl)c2)n1,10µM*,-2%,1%,?,-7%
O=C(N/N=C/c1ccc(F)cc1)c1cc(-c2ccco2)nc2ccccc12,-11%,10µM*,0%,6%,-1%
C#C[C@@]1(OC(C)=O)CC[C@H]2[C@@H]3CCC4=CC(=O)CC[C@@H]4[C@H]3CC[C@@]21C,.,0%,.,.,.
O=C(NC1CCCCC1)c1cccs1,13µM*,3%,0%,?,-24%
COc1ccc(N/C(C)=C/C(=S)Nc2ccccc2)cc1,-12%,13µM*,-1%,-18%,2%
